Results on 40 compounds are retold here after PubChem BioAssay (NCATS).

Results filed as inconclusive are left out. A number with no mark means an inactive call. Active and inactive are the calls of the source. The call rests on the fitted dose curve; in most records, active means well fitted cell-killing curve with a large enough effect; inconclusive means small, poorly fitted or top-dose-only effect, or effect the other way; inactive means no such curve, though single readings can be large or run the other way.
Potency means the concentration at half of the fitted maximal effect.

A short description of one test: Viability qHTS for spleen associated tyrosine kinase inhibitor (SYKi) naive MV4-11 cells (AID 1963823). Further: nearly all actives have a fitted effect of over 40% in size. Particulars: MV4-11 AML viability, CellTiter-Glo luminescence, 72 h; series mostly up to 45 µM. In a few lines: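 Viability of MV4-11 AML cells lacking prior SYK inhibitor exposure is scored by CellTiter-Glo luminescence following 72 hr compound incubation at 37 C, 5% CO2, seeded at 500 cells per well.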
Regarding `O=C(CC(c1ccccc1)c1ccccc1)N1CCN(C(c2ccccc2)c2ccccc2)CC1`, the Potency was 13 µM (active).
Regarding `COC(=O)[C@@]1(O)C=CC[C@@H]2[C@@]3(C)C[C@@H](c4ccoc4)OC(=O)[C@H]3CC[C@]21C`, the Potency result was “inactive”.
As to `COc1cc(C(=O)OC[C@H]2O[C@@H](OC(C)(C)C(=O)O)[C@H](O)[C@@H](O)[C@@H]2O)cc(OC)c1O`, the Potency entry is “inactive”.
As for `CCC/C=C/C=C/C1CC(O)C(O)C(=O)C1CO` (configuration not stated), the Potency entry is “inactive”.
Same read-out and setting: as for `COc1c2cc(c(O[C@@H]3O[C@H](CO)[C@@H](O)[C@H](O)[C@H]3O)c1OC)CCCCC(O)CCc1ccc(O)c-2c1` (some centres not stated), the entry is “inactive”.
`C(#Cc1nc2ncccc2nc1OCCN1CCCC1)c1ccccc1`: the Potency was 0.651 µM (active).
Turning to `C=C1C(=O)O[C@H]2C3=C(C)CCC[C@]3(C)C(=O)C[C@@H]12`, the Potency was 1.3 µM (active).
Regarding `CCNC(=O)[C@@H]1CCCN1C(=O)[C@H](CCCN=C(N)N)NC(=O)[C@H](CC(C)C)NC(=O)[C@@H](CC(C)C)NC(=O)[C@H](Cc1ccc(O)cc1)NC(=O)[C@H](CO)NC(=O)[C@H](Cc1c[nH]c2ccccc12)NC(=O)[C@H](Cc1cnc[nH]1)NC(=O)[C@@H]1CCC(=O)N1`, the Potency result is “inactive”.
Same read-out and setting: as for `CC[C@H](CO)Nc1nc(Nc2cccc(-c3ccccn3)c2)c2ncn(C(C)C)c2n1`, the figure is 2.59 µM (active).
Still for that read-out and setting: for `CC1=C2CC(=O)C(C)CC/C=C(\C)CC2OC1=O` (configuration not stated) the value was “inactive”; for `C=CC(C)(C)c1[nH]c2ccccc2c1C[C@@H]1NC(=O)[C@H](C)NC1=O`, “inactive”; for `CCN1/C(=C/C=C/c2sc3ccccc3[n+]2CC)Sc2ccccc21`, 0.0184 µM (active).

Another test is described as follows: Viability qHTS for spleen associated tyrosine kinase inhibitor (SYKi) drug resistant MV4-11 cells (AID 1963824). Further: nearly all actives have a fitted effect of over 35% in size. Particulars: SYKi-resistant MV4-11 viability, CellTiter-Glo, 72 h; series mostly up to 45 µM. A digest of the protocol: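 SYK inhibitor-resistant MV4-11 AML cells, 500 per well, added to predispensed compounds and incubated 72 hr at 37 C, 5% CO2. Viability measured by CellTiter-Glo luminescence after 10 min at room temperature.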
(In general: Quantitative high-throughput screening tests each substance at several concentrations.)
Take `CCN1/C(=C/C(C)=O)Sc2ccc(OC(C)=O)cc21`: the Potency is 10.3 µM (active).
Still for that read-out and setting: as for `Cc1noc(-c2ccc(-c3ccc(C4(C(=O)O)CC4)cc3)cc2)c1NC(=O)O[C@H](C)c1ccccc1`, the figure is 11.8 µM (active); as for `C/C=C1/[C@H](O[C@@H]2O[C@H](CO)[C@@H](O)[C@H](O)[C@H]2O)OC=C(C(=O)OC)[C@H]1CC(=O)OCCc1ccc(O)c(O)c1`, “inactive”; as for `C=C1C(=O)OC2C1CCC1(C)C(O)CCC(=C)C21` (configuration not stated), 4.61 µM (active).
Same read-out and setting: as for `C=CCc1ccc(O[C@@H]2O[C@H](CO[C@@H]3O[C@@H](C)[C@H](O)[C@@H](O)[C@H]3O)[C@@H](O)[C@H](O)[C@H]2O)cc1`, the entry is “inactive”; as for `CC12CCC3c4ccc(O)cc4CCC3C1CC(OC1OC(C(=O)O)C(O)C(O)C1O)C2O` (configuration not stated), “inactive”.
For `CNC(=O)c1cc(Oc2ccc(NC(=O)c3cccc(C(F)(F)F)c3)cc2)ccn1`, the Potency is 11.6 µM (active).
`CN(c1ccccc1CNc1nc(Nc2ccc3c(c2)CC(=O)N3)ncc1C(F)(F)F)S(C)(=O)=O`: the Potency was 0.326 µM (active).
Same read-out and setting: as for `NCCOCCOCCNC(=O)Cc1ccc(Nc2nc(NCc3ccc(F)cc3)nc(NCC3CCCCC3)n2)cc1`, the figure is 4.61 µM (active).
Take `C/C=C1/CC2C(=O)Nc3cc(O)c(OC)cc3C(=O)N2C1` (configuration not stated): the Potency is 14.3 µM (active).
As for `CC(C)S(=O)(=O)c1ccc2nccc(Nc3ccc4scnc4c3)c2c1`, the Potency is 16.4 µM (active).
For `N#Cc1ccc(Nc2nc(-c3ccc(O)cc3O)cs2)cc1C(F)(F)F`, the Potency was 4.61 µM (active).
For `C[C@@H]1O[C@@H](O[C@H]2[C@H](OC(=O)[C@]34CCC(C)(C)C[C@H]3C3=CCC5[C@@]6(C)CC[C@H](O[C@@H]7O[C@H](CO[C@@H]8OC[C@H](O)[C@H](O)[C@H]8O)[C@@H](O)[C@H](O)[C@H]7O)C(C)(C)C6CC[C@@]5(C)[C@]3(C)C[C@H]4O)OC[C@@H](O)[C@@H]2O)[C@H](O)[C@H](O)[C@H]1O[C@@H]1OC[C@H](O)[C@H](O[C@@H]2OC[C@@H](O)[C@H](O)[C@H]2O)[C@H]1O` (some centres not stated), the viability, % of control is 84.6% [at 9.25 µM].
Consider `COc1cc2c(Nc3cc(F)c(Cl)c(Cl)c3)ncnc2cc1OCC1CCCN(C)CCC1`, for which the Potency was 2.59 µM (active).
The same measure, in the same setting: as for `COc1cc2ncnc(N3CCC(Oc4cnc5ccccc5n4)C3)c2cc1OC` (configuration not stated), the figure is 0.411 µM (active); as for `CC(/C=C/C1=CC2=CC(=O)C(C)(O)C(O)C2=CO1)=C\C(C)CCO` (configuration not stated), “inactive”; as for `O=C(O[C@@H]1O[C@H](CO)[C@@H](O)[C@H](O)[C@H]1O)c1c(O)cc(O)cc1/C=C/c1ccccc1`, “inactive”.
Still for that read-out and setting: for `CCOC(=O)C1=CCCCC1S(=O)(=O)Nc1ccc(F)cc1Cl` (configuration not stated) the value was 16.6 µM (active); for `O=C(/C=C/c1ccc(O)cc1)OC[C@H]1O[C@H](O[C@@]2(CO)O[C@@H](CO)[C@H](O)[C@H]2O)[C@H](O)[C@@H](O)[C@@H]1O`, “inactive”.
On the same count and under the same terms, as for `Cc1cc(-c2ncc(-c3cccnc3)cc2/C=C/c2ccccc2)cnc1-c1cccnc1`, the entry is “inactive”; as for `CC(C)=CCC[C@](C)(O)[C@H]1CC[C@]2(C)[C@@H]1[C@H](O)CC1[C@@]3(C)CC[C@H](O)C(C)(C)C3[C@@H](O[C@@H]3O[C@H](CO)[C@@H](O)[C@H](O)[C@H]3O[C@@H]3OC[C@@H](O)[C@H](O)[C@H]3O)C[C@]12C` (some centres not stated), “inactive”.
`C[C@]1(O)CC[C@@H]2C(C(=O)O)=CO[C@@H](O[C@@H]3O[C@H](CO)[C@@H](O)[C@H](O)[C@H]3O)[C@@H]21`: the Potency entry was “inactive”.
Regarding `CC(=O)O[C@H]1[C@H](O[C@H]2[C@@H]3C=CO[C@@H](O[C@@H]4O[C@H](CO)[C@@H](O)[C@H](O)[C@H]4O)[C@@H]3[C@@]3(CO)O[C@@H]23)O[C@@H](C)[C@H](OC(=O)/C=C/c2ccccc2)[C@H]1OC(=O)/C=C/c1ccccc1`, the viability, % of control is 83.3% [at 9.25 µM].
In the case of `Fc1ccc(N2CCCCC2)c(NC(=S)c2ccncc2)c1`, the Potency is 9.2 µM (active).
The same measure, in the same setting: as for `COc1cc(CCO)ccc1O[C@@H]1O[C@H](CO)[C@@H](O)[C@H](O)[C@H]1O`, the entry is “inactive”; as for `CC1(C)C2CC[C@]3(C)C(C(=O)C=C4[C@H]5C[C@@](C)(C(=O)O)CC[C@]5(C)CC[C@]43C)[C@@]2(C)CC[C@@H]1O` (some centres not stated), “inactive”; as for `CC(C)(O)C1CCC(C)(C2CCC3(C)C4CCC5C(C)(C(=O)OC6OC(CO)C(O)C(O)C6O)C(O)CC(O)C56CC46CCC23C)O1` (configuration not stated), “inactive”.
Regarding `CC(=O)O[C@H]1CC[C@@]2(CI)C(=CC[C@@H]3[C@@H]2CC[C@]2(C)[C@@H]([C@H](C)CCCC(C)C)CC[C@@H]32)C1`, the viability, % of control is 83% [at 9.25 µM].
Take `O=C(CC(c1ccccc1)c1ccccc1)N1CCN(C(c2ccccc2)c2ccccc2)CC1`: the Potency was 10.3 µM (active).
Same read-out and setting: for `COC(=O)[C@@]1(O)C=CC[C@@H]2[C@@]3(C)C[C@@H](c4ccoc4)OC(=O)[C@H]3CC[C@]21C` the value was “inactive”.
Still for that read-out and setting: for `COc1cc(C(=O)OC[C@H]2O[C@@H](OC(C)(C)C(=O)O)[C@H](O)[C@@H](O)[C@@H]2O)cc(OC)c1O` the value was “inactive”; for `CCC/C=C/C=C/C1CC(O)C(O)C(=O)C1CO` (configuration not stated), “inactive”.
Turning to `COc1c2cc(c(O[C@@H]3O[C@H](CO)[C@@H](O)[C@H](O)[C@H]3O)c1OC)CCCCC(O)CCc1ccc(O)c-2c1` (some centres not stated), the Potency entry is “inactive”.
On the same count and under the same terms, as for `C(#Cc1nc2ncccc2nc1OCCN1CCCC1)c1ccccc1`, the figure is 1.03 µM (active); as for `C=C1C(=O)O[C@H]2C3=C(C)CCC[C@]3(C)C(=O)C[C@@H]12`, 0.92 µM (active).
The same measure, in the same setting: as for `CCNC(=O)[C@@H]1CCCN1C(=O)[C@H](CCCN=C(N)N)NC(=O)[C@H](CC(C)C)NC(=O)[C@@H](CC(C)C)NC(=O)[C@H](Cc1ccc(O)cc1)NC(=O)[C@H](CO)NC(=O)[C@H](Cc1c[nH]c2ccccc12)NC(=O)[C@H](Cc1cnc[nH]1)NC(=O)[C@@H]1CCC(=O)N1`, the figure is 7.09 µM (active); as for `CC[C@H](CO)Nc1nc(Nc2cccc(-c3ccccn3)c2)c2ncn(C(C)C)c2n1`, 5.17 µM (active); as for `CC1=C2CC(=O)C(C)CC/C=C(\C)CC2OC1=O` (configuration not stated), “inactive”.
For the compound `C=CC(C)(C)c1[nH]c2ccccc2c1C[C@@H]1NC(=O)[C@H](C)NC1=O`, the Potency entry was “inactive”.
Still for that read-out and setting: for `CCN1/C(=C/C=C/c2sc3ccccc3[n+]2CC)Sc2ccccc21` the value was 0.058 µM (active).
